We go through 40 compounds from PubChem BioAssay (Tox21).

Each structure is given as a SMILES string. Records with an inconclusive call do not appear. Active and inactive are the calls of the source. Calls follow the shape of the dose curve; as a rule, active = well fitted activation curve with a large enough effect in the signal ratio in the repeat runs (not every such curve was filed as active); inconclusive = weak or mixed curves; inactive = flat fitted curve, though single readings scatter; the % refers to the signal ratio.
% is scaled to controls: 0 for no effect and ±100 for the full control effect.

The assay can be described thus: qHTS assay to identify small molecule agonists of the hypoxia (HIF-1) signaling pathway (AID 1224846). Conditions: HRE-bla ME-180 cells, beta-lactamase ratio, 17 h; series mostly up to 76.8 µM. The source says:
U.S. Tox21 Program National Center for Advancing Translational Sciences [NCATS] NIH Chemical Genomics Center [NCGC] U.S. Environmental Protection Agency [EPA] National Institutes of Environmental Health Sciences [NIEHS] National Toxicology Program [NTP] U.S. Food and Drug Administration [FDA] Tox21 Assay Overview: Hypoxia-inducible factor-1 (HIF-1) is the major hypoxia-regulated transcription factor that controls cellular responses to low oxygen concentration. HIF-1 is composed of two subunits: hypoxia responsive HIF-1-alpha and constitutively expressed HIF-1-beta, which is also known as aryl hydrocarbon receptor nuclear translocator. During hypoxic conditions, HIF-1-alpha heterodimerizes with HIF-1-beta and translocates into the nucleus where the HIF-1 complex binds to the hypoxia-response element (HRE) and activates expression of target genes such as VEGF (vascular endothelial growth factor). The HIF-1 pathway is essential to normal growth and development, and is involved in the pathophysiology of cancer, inflammation, and ischemia. Using a beta-lactamase reporter-gene under control of the hypoxia response element, a cell-based assay [CellSensor(TM) HRE-bla ME-180 from Life Technologies, Carlsbad, CA] was used to measure hypoxia-induced signaling. Tox21 10K library compounds were measured for their ability to induce the reporter gene activity.
Tox21 Assay Protocol Summary: HRE-bla ME-180 cells were dispensed at 2,000 cells per well in 6 uL of assay medium containing 0.5% dialyzed FBS into black wall/clear-bottom 1536-well plates using a Multidrop Combi (Thermo Scientific, Waltham, MA) dispenser. After the assay plates were incubated at 37C and 5% CO2 for 5 hrs, 23 nL of compounds dissolved in DMSO, positive controls or DMSO only was transferred to each well of the assay plate using a Pintool station (Kalypsys, San Diego, CA). The assay plates were incubated at 37C and 5% CO2 for 17 hrs. One uL of LiveBLAzerTM B/G FRET substrate (CCF4-AM) (Life Technologies) was added to each well using a Flying Reagent Dispenser (Aurora Discovery, San Diego, CA).
(In general: Quantitative high-throughput screening tests each substance at several concentrations.)
Take `COc1ccc(Cl)cc1C`: the result was inactive.

As to `BrCCOc1ccccc1`, the result was inactive.

For the compound `COc1cc(S(N)(=O)=O)cc(C(=O)O)c1OC`, the result was inactive.

Consider `O=C(O)Cc1c(Cl)ccc(Cl)c1Cl`, for which the outcome was inactive.

As to `CC(CN1CC(=O)NC(=O)C1)N1CC(=O)NC(=O)C1` (stereo not given), the result was inactive.

For `CC/C=C\CCOC(=O)c1ccccc1`, the result was inactive.

Take `Cc1cc(N)no1`: the result was inactive.

On to `CSC(=O)c1cccc2nnsc12`, for which the result was inactive.

As to `COc1cc(C(=O)NC2CCCNC2)cc(OC)c1OC` (stereo not given), the result was inactive.

For the compound `CN1CCN(C(=O)C2CCCCC2)CC1`, the result was inactive.

Take `COC(C)(C)CC(C)=O`: the outcome was inactive.

For `CCOC(=O)[C@H](CCc1ccccc1)N[C@H]1CS[C@H](c2cccs2)CN(CC(=O)O)C1=O`, the result was inactive.

With `CN(C)CCCN(C)C`, the activation was -0.634% [at 7.01 µM] (inactive).

As to `Cc1ccc(OC(=O)CC(C)C)cc1`, the outcome was inactive.

For the compound `C=CC(=O)CC`, the outcome was inactive.

Turning to `CCCCCCCCCCCCCCCCN(C)C`, the activation is -0.212% [at 7.01 µM] (inactive).

With `Cc1ccc2cccnc2c1`, the result was inactive.

As to `N#CC1(N)CCCCC1`, the result was inactive.

Take `Nc1ccc(C(=O)NCC(=O)O)cc1`: the outcome was inactive.

`Clc1ccc2c(c1)Nc1ccccc1S2`: the outcome was inactive.

`O=C(O)P(=O)(O)O`: the outcome was inactive.

As for `CCC(C)c1nccnc1OC` (stereo not given), the result was inactive.

`COCc1nnc(-c2ccc[n+]([O-])c2)n1-c1c(Cl)c(Cl)cc2[nH]c(=O)c(=O)[nH]c12`: the result was inactive.

Turning to `Cc1nc2ccc(Cl)cc2[nH]1`, the result was inactive.

In the case of `C=CCN1CCc2nc(N)sc2CC1`, the outcome was inactive.

For the compound `CC(C)(C)c1ccc(C(=O)CCCCl)cc1`, the result was inactive.

Take `NNC(=O)CCCCC(=O)NN`: the result was inactive.

In the case of `N[C@H]1C(O)O[C@H](CO)[C@@H](O)[C@@H]1O` (stereo not given in full), the result was inactive.

In the case of `CC(CC(=O)Cl)CC(C)(C)C` (stereo not given), the outcome was inactive.

In the case of `CC(C)c1cc(C(C)C)cc(C(C)C)c1`, the result was inactive.

Turning to `CCN(CC)CC(=O)Oc1ccc(NC(C)=O)cc1`, the outcome was inactive.

Regarding `CC(C)(C)C(=O)CC(=O)C(C)(C)C`, the result was inactive.

For the compound `C=C(C)C(=O)OCCOC1CC2CC1C1C=CCC21` (stereo not given), the result was inactive.

Turning to `CC(C)(O)c1ccc(C(C)(C)O)cc1`, the result was inactive.

For the compound `CCCCN=C(N)N=C(N)N`, the outcome was inactive.

On to `C=CC(=O)OCCOCCOCC`, for which the outcome was inactive.

With `CCCCC(CC)COC(=O)CC#N` (stereo not given), the result was inactive.

Consider `C/C(=N\O)c1ccc(OCC(=O)N2CCCCC2)cc1`, for which the outcome was inactive.

On to `COC(=O)c1c(C)cc(O)c(C)c1O`, for which the result was inactive.

On to `CCc1ncc(C)[nH]1`, for which the outcome was inactive.
